According to PubChem BioAssay AID504710 (Sanford-Burnham Center for Chemical Genomics, 2011):
Activity calls are given as the source filed them.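 Rule for the calls: active = inhibition reaching about 16% in any single replicate (limit read from the data); inactive = the rest.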

target: Hexokinase HKDC1 (Homo sapiens) (UniProt Q2TB90); assay: HKDC1 hexokinase inhibitors, confirmation, biochemical, single concentration (AID 504710); conditions: recombinant HKDC1, G6PDH/diaphorase/resazurin fluorescence; at 20 µM; hits give high values
Sequence (Q2TB90 whole entry, looked up): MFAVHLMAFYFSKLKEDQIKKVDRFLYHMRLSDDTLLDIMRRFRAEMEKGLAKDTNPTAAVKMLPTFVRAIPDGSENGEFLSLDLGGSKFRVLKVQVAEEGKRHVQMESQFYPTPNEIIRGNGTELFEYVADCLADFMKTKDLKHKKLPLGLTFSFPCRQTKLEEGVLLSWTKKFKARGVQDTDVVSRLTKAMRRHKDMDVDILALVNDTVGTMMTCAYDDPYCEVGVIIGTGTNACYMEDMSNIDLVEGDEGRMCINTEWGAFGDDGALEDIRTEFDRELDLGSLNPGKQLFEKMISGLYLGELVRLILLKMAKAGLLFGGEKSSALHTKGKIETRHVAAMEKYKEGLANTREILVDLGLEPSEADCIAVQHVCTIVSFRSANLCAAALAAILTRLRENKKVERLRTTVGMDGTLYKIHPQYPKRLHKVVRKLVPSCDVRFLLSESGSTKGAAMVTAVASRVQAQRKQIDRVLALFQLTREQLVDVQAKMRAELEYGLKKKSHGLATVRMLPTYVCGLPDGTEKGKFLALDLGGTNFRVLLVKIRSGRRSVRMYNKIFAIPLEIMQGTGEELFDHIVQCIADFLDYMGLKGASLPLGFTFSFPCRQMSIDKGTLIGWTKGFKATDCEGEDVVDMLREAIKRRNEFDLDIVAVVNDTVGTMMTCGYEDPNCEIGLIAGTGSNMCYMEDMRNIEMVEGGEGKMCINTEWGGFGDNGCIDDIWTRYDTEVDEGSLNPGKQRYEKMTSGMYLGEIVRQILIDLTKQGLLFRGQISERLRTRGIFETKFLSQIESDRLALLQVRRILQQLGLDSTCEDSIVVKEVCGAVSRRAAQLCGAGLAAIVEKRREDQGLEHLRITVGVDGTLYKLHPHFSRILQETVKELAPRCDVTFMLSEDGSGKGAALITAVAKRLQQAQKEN

| Structure (SMILES) | inhibition |
| --- | --- |
| O=C(O)COc1ccc(/C=N/NC(=O)c2ccc(-c3csc(Nc4ccc(Cl)cc4)n3)cc2)cc1 | 24.2% (active) |
| CCOC(=O)c1ccc(NC2=CC(=O)C(=O)c3ccccc32)cc1 | 27.6% (active) |
| O=[N+]([O-])c1ccc(Sc2nc3ccccc3o2)c([N+](=O)[O-])c1 | 30.4% (active) |
| Cc1nc2c(c(=O)c3ccccc3n2C)c(=O)n1-c1ccccc1 | 56% (active) |
| O=c1[nH]c2ccccc2n2c(-c3ccccc3)nnc12 | 58.5% (active) |
| CC(C)(C)c1c(Cl)c(O)c(-c2ccccc2)c(=O)n1-c1ccccc1 | 40.9% (active) |
| COC(=O)Cn1c2ccc(F)cc2c2nc(C)sc21 | -90.4% (inactive) |
| COc1cc(/C=C(\C#N)c2nc3ccc(C)cc3[nH]2)cc([N+](=O)[O-])c1O | 42.2% (active) |
| CCCOc1ccc(/C=N/NC(=S)Nc2ccccc2[N+](=O)[O-])c(O)c1 | -47.6% (inactive) |
| CC(OC(=O)c1cc(O)c2ccccc2c1O)C(=O)Nc1ccc(C(N)=O)cc1 (configuration not stated) | 28.4% (active) |
| COc1ccc(C(=O)c2coc3c2C(=O)C(=O)c2ccccc2-3)cc1 | 44.8% (active) |
| CC1(C)C(=O)Nc2ccccc2N1C(=O)COC(=O)c1cc(Cl)cc(Cl)c1 | -50.1% (inactive) |
| O=C(O)c1ccc(NC2=C(Cl)C(=O)c3ccccc3C2=O)cc1 | -94.3% (inactive) |
| CC(=O)Nc1ccc(C2=NNC(=Nc3ccc(S(=O)(=O)N4CCOCC4)cc3)SC2)cc1 | -234% (inactive) |
| CCN(CC)C(=O)c1ccc(C(=O)c2c(C)cc(C)cc2C)cc1 | -40.1% (inactive) |
| Cc1ccc(C)c(-n2c3nc(=O)[nH]c(=O)c-3cc3cc([N+](=O)[O-])ccc32)c1 | 39.2% (active) |
| COc1cc(/C=C2/C(=O)NN(c3ccc(Cl)c(Cl)c3)C2=O)cc([N+](=O)[O-])c1O | 33.1% (active) |
| Nc1nc(-c2cccc(Br)c2)cs1 | -40.6% (inactive) |
| Oc1ccc(O)c(Cc2nc3ccccc3[nH]2)c1 | 56% (active) |

| Structure (SMILES) | inhibition |
| --- | --- |
| COc1ccc(-n2c(C)cc(C(=O)CCl)c2C)cc1 | 34.3% (active) |
| Cc1onc(-c2ccccc2)c1C(=O)NNC(=S)NC(=O)c1ccc(Br)cc1 | -56.7% (inactive) |
| O=C1C=C(Nc2ccccc2C(=O)O)c2ccccc2C1=O | 44.3% (active) |
| O=[N+]([O-])c1ccc(NN=Cc2ccc(O)cc2O)nc1 | 50.8% (active) |
| Cc1cc2nnc(SCC(=O)Nc3cc(S(=O)(=O)N4CCOCC4)ccc3Cl)n2c2ccccc12 | 37.4% (active) |
| Cc1ccc(-n2c3nc(=O)[nH]c(=O)c-3cc3cc([N+](=O)[O-])ccc32)cc1 | 56.2% (active) |
| CCOC(=O)CSc1nc2ccc(C)cc2n2cnnc12 | 63.8% (active) |
| COc1ccc(NC(=O)Cc2c[nH]c3ccccc23)cc1S(=O)(=O)N1CCCCC1 | -35.1% (inactive) |
| O=C(O)CSc1cc(NS(=O)(=O)c2cccc([N+](=O)[O-])c2)c2ccccc2c1O | 47.9% (active) |
| COc1cc(NC(=O)c2cnc(N)s2)cc(C(=O)Nc2cccc(C(F)(F)F)c2)c1 | 41.2% (active) |
| CSc1nc(N)nc2c1ncn2CC(=O)N[C@H](C)c1cccc2ccccc12 | -73.5% (inactive) |
| CCN=C1NN=C(c2ccc(C)cc2)CS1 | -52% (inactive) |
| N#Cc1c(SCC(=O)Nc2nc3ccc(Br)cc3s2)sc2c(O)cc(=O)[nH]c12 | 44.9% (active) |
| CN1c2ccc(C=O)c3c(C=O)ccc(c23)N(C)C1(C)C | 61.2% (active) |
| O=C1C=C(c2c(O)ccc3ccccc23)c2ccccc2C1=O | 78.1% (active) |
| NC1=CC(=O)C(=O)c2ccccc21 | 48.7% (active) |
| O=C(O)c1ccc(S(=O)(=O)/N=C2\C=C(Nc3ccccc3F)C(=O)c3ccccc32)cc1 | 75.7% (active) |
| CCCc1nc2oc3c(NCCOCCO)ncnc3c2c2c1COC(C)(C)C2 | 41.7% (active) |
